Experimental data as given in PubChem BioAssay.
The source made the active and inactive calls. Unless noted, how the calls were made is not given here.

Columns and labels:
[1] = resazurin metabolic signal in HepG2 cells – cell-based, resazurin fluorescence, 24 h, PK04 Diversity Set, profiling panel (AID 1172); conditions: HepG2 viability, higher = more signal
[2] = budding yeast growth changes without added modifier – OD600, strain BY4716, 24 h, basal condition, primary screen (AID 1173); conditions: S. cerevisiae BY4716 growth, OD600, 24 h; higher = more signal, called active from +8 up or from −8 down
[3] = viability profiling in MM1S myeloma cells – cell-based, resazurin fluorescence, basal, 24 h, PK04 Diversity Set, profiling panel (AID 1174); conditions: higher = more signal, called active from +8 up or from −8 down;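 further: MM1S multiple myeloma cell line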
[4] = biological target: Dihydroorotate dehydrogenase (quinone), mitochondrial (Plasmodium falciparum (isolate 3D7)) (UniProt Q08210); experiment: inhibition of P. falciparum DHODH – biochemical, C-terminal His tag, absorbance 600 nm, primary screen (AID 1175); conditions: PfDHODH enzyme, DCIP absorbance 600 nm; higher = more signal, called active from +8 up or from −8 down;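 further: recombinant parasite enzyme with a five histidine tag at its C terminus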
[5] = inhibition of PAO1 biofilm formation – strain PAO1, LB-PBS medium, absorbance 600 nm, primary screen (AID 1176); conditions: P. aeruginosa PAO1 growth/biofilm, A600, 12 h; higher = more signal
[6] = growth modulation of vineyard yeast isolate – strain RM11-1a, OD600, basal, 24 h, primary screen (AID 1177);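 further: cultures grown under basal conditions with no added stressor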; conditions: S. cerevisiae RM11-1a growth, OD600, 24 h; higher = more signal, called active from +8 up or from −8 down
[7] = growth of efflux-deficient E. coli DRC39 – strain DRC39, OD650, 24 h, E. coli filamentation inducers, primary screen (AID 1178);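 further: growth measured as culture turbidity by optical density at 650 nm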; conditions: E. coli DRC39 acrAB, higher = more signal, called active from +8 up or from −8 down
[8] = growth of efflux-deficient E. coli DRC39 – strain DRC39, OD650, 48 h, E. coli filamentation inducers, primary screen (AID 1179);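 further: screen aims at cell division blockers that make cells filament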; conditions: E. coli DRC39 delta-acrAB growth, higher = more signal, called active from +8 up or from −8 down
[9] = viability profiling in RPMI8226 myeloma cells – cell-based, resazurin fluorescence, basal, 24 h, PK04 Diversity Set, profiling panel (AID 1180); conditions: higher = more signal;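 further: RPMI8826 multiple myeloma cell line at 5000 cells per well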
[10] = biological target: E3 ubiquitin-protein ligase XIAP (Homo sapiens) (UniProt P98170); experiment: small molecules binding XIAP protein – biophysical, small-molecule microarray, fluorescence 635 nm, primary screen (AID 1181); conditions: higher = more signal;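 further: score merges 667 nm emission and signal to noise over triplicate slides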
[11] = tested on: XIP peptide (Xip251-270) binding; experiment: XIP fragment 251-270 binding compounds – biochemical, small-molecule microarray, fluorescence 635/667 nm, 0.1 µg/mL protein, primary screen (AID 1182); conditions: fluorescent protein binding, 635 nm, higher = more signal, called active from +8 up or from −8 down
XIP peptide (Xip251-270) = experiment: compounds binding XIP fragment 251-270 – biochemical, small-molecule microarray, fluorescence 635/667 nm, 0.5 µg/mL protein, primary screen (AID 1183); conditions: fluorescence 635 nm, higher = more signal
[12] = blood-stage malaria parasite viability loss – strain 3D7, DAPI fluorescence, 100 nL, primary screen (AID 1184);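 further: parasites grown inside human red blood cells in medium with human serum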; conditions: P. falciparum 3D7 growth, 3 d, higher = more signal
[13] = biological target: Homeobox protein Hox-A13 (Mus musculus) (UniProt Q62424); experiment: disruptors of Hoxa13 oligonucleotide interaction – biochemical, fluorescence polarization, labeled oligonucleotide, primary screen (AID 1185); conditions: Hoxa13:DNA binding, 15 min, higher = more signal, called active from +8 up or from −8 down
[14] = blockers of DNA damage checkpoint Chk1 activation – imaging, HeLa, hydroxyurea, phospho-Chk1 antibody, percent positive cells, primary screen (AID 1186); conditions: hydroxyurea-induced phospho-Chk1 immunofluorescence imaging, higher = more signal
[15] = blockers of DNA damage checkpoint Chk1 activation – imaging, HeLa, hydroxyurea, phospho-Chk1 nuclear intensity, primary screen (AID 1187); conditions: hydroxyurea-induced phospho-Chk1 immunofluorescence imaging, higher = more signal

Chain of Homeobox protein Hox-A13 (Mus musculus) (Q62424 whole entry, looked up): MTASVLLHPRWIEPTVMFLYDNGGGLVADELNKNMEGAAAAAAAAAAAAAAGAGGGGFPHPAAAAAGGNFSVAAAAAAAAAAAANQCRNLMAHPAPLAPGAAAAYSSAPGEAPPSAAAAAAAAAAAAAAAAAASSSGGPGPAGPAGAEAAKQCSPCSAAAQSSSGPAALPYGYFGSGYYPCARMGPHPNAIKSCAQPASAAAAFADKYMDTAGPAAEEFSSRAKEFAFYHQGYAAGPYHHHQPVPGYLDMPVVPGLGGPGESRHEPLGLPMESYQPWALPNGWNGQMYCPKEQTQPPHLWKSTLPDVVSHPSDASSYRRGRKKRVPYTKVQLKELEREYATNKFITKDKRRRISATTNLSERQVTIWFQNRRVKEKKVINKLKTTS
Chain of Dihydroorotate dehydrogenase (quinone), mitochondrial (Plasmodium falciparum (isolate 3D7)) (Q08210 whole entry, looked up): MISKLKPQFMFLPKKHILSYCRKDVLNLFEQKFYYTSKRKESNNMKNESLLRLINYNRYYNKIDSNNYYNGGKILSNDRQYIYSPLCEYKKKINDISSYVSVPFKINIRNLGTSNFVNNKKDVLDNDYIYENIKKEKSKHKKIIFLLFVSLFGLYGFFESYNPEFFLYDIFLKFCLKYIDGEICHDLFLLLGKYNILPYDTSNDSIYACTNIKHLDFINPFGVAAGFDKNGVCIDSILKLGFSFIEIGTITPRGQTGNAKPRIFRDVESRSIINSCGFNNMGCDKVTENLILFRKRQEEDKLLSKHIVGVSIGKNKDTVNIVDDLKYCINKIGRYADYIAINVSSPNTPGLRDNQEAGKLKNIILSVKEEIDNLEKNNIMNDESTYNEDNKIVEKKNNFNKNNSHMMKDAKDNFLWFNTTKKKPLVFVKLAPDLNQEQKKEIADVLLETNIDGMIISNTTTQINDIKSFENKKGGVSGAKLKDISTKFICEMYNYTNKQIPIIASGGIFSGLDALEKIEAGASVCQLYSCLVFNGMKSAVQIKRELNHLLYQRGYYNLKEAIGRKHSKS
Chain of E3 ubiquitin-protein ligase XIAP (Homo sapiens) (P98170 whole entry, looked up, the tested form may be a part): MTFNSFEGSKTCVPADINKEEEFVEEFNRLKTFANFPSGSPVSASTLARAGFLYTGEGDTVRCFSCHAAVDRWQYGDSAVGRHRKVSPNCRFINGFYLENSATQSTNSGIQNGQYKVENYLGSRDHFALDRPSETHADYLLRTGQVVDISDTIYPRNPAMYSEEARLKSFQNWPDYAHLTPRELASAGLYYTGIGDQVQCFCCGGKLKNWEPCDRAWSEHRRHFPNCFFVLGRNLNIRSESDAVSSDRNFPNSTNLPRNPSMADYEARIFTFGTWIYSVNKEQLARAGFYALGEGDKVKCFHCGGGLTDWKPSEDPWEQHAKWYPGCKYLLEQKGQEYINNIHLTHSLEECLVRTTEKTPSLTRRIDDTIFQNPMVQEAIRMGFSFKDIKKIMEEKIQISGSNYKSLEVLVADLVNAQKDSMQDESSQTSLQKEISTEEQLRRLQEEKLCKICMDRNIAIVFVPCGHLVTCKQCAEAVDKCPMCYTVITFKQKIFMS

SMILES	z-score [1]	z-score [2]	z-score [3]	composite z-score [4]	z-score [5]	z-score [6]	z-score [7]	z-score [8]	z-score [9]	composite z-score [10]	composite z-score [11]	composite z-score (XIP peptide (Xip251-270))	z-score [12]	z-score [13]	z-score [14]	z-score [15]
CS(=O)(=O)CCOC(=O)C1=CC(CCCO)=CC(c2cccs2)N(Cc2cc3c(cc2Br)OCO3)C=C1C(=O)OCCS(C)(=O)=O (configuration not stated)	1.13	-2.65 (inactive)	0.209 (inactive)	0.359 (inactive)	0.142 (inactive)	0.379 (inactive)	0.571 (inactive)	0.503 (inactive)	0.0578	0.122	0.555 (inactive)	0.634	-3.01	-2.91 (inactive)	-0.169 (inactive)	0.132 (inactive)
Cc1cc(C)c(C(O)C2C=CC3C(=O)N(C)C(=O)C3N2Nc2ccccc2)c(C)c1 (configuration not stated)	-1.03	-0.0657 (inactive)	-1.1 (inactive)	0.0016 (inactive)	0.944 (inactive)	-0.362 (inactive)	-0.709 (inactive)	-0.456 (inactive)	-1.46	0.372	-0.0222 (inactive)	0.794	0.642	-2.71 (inactive)	0.195 (inactive)	-0.137 (inactive)
CC(c1ccccc1)C(O)C1C=CC2C(=O)NC(=O)C2N1Nc1ccccn1 (configuration not stated)	-0.987	1.34 (inactive)	-0.757 (inactive)	0.865 (inactive)	1.33 (inactive)	1.27 (inactive)	0.15 (inactive)	0.226 (inactive)	-0.806	0.0049	0.197 (inactive)	0.676	0.196	-1.82 (inactive)	0.651 (inactive)	0.136 (inactive)
C=CC[C@]1(C(=O)N2CCOCC2)N=C(c2ccc(OCCCO)cc2)O[C@H]1c1ccccc1	0.318	-1.4 (inactive)	-0.0524 (inactive)	0.373 (inactive)	1.17 (inactive)	-0.594 (inactive)	0.14 (inactive)	0.122 (inactive)	0.335	-0.031	0.661 (inactive)	0.362	-0.887	-6.82 (inactive)	-0.274 (inactive)	-0.217 (inactive)
C=CCOC(=O)[C@H]1[C@@H]2C(=O)O[C@@H](c3ccccc3)[C@@H](c3ccccc3)N2[C@@H](c2ccc(OCCOC(=O)[C@@H]3C[C@@H]4C(=O)N5CCC[C@H]5C(=O)N4[C@@H]3c3ccc(O)cc3)cc2)[C@]12C(=O)Nc1ccccc12	0.196	0.865 (inactive)	0.841 (inactive)	-0.379 (inactive)	0.957 (inactive)	2.73 (inactive)	0.468 (inactive)	0.971 (inactive)	1.71	0.224	0.188 (inactive)	0.838	-1.8	1.28 (inactive)	-0.788 (inactive)	-0.507 (inactive)
COC(=O)C1=CC(CCCO)=CC(C2CC2)N(Cc2sc3ccccc3c2Cl)C=C1C(=O)OC (configuration not stated)	-0.908	-1.32 (inactive)	-0.944 (inactive)	-4.56 (inactive)	-0.0065 (inactive)	1.61 (inactive)	0.386 (inactive)	-0.444 (inactive)	-0.691	-0.0172	0.827 (inactive)	0.793	-2.02	-5.27 (inactive)	0.0745 (inactive)	0.263 (inactive)
COc1ccc(CCNC(=O)[C@@]2(c3ccc([N+](=O)[O-])cc3)CC(=O)N(CC34CC5CC(CC(C5)C3)C4)[C@@H]2c2ccc(CO)cc2)cc1	-1.86	-0.125 (inactive)	-2.58 (inactive)	0.682 (inactive)	1.61 (inactive)	0.526 (inactive)	-0.226 (inactive)	-0.281 (inactive)	-2.81	0.0073	0.349 (inactive)	0.735	-1.79	-2.31 (inactive)	-0.42 (inactive)	-0.458 (inactive)
COC(=O)C(CC#Cc1ccc2c(c1)[C@]1(C(=O)N2)[C@H](c2ccc(OCCO)cc2)N2[C@H](c3ccccc3)[C@H](c3ccccc3)OC(=O)[C@H]2[C@@H]1C(=O)NC[C@H](O)c1ccccc1)C(=O)OC	0.722	1.51 (inactive)	0.343 (inactive)	0.676 (inactive)	1.05 (inactive)	3.39 (inactive)	0.602 (inactive)	0.869 (inactive)	-0.47	0.104	1.14 (inactive)	0.836	-1.79	-0.715 (inactive)	0.0415 (inactive)	0.364 (inactive)
COC(=O)C[C@H]1O[C@]2(C(=O)N(Cc3ccccc3)c3ccc(NC(C)=O)cc32)[C@@H](C)[C@@H]1[Si](C)(C)c1ccc(OC)cc1	-1.11	0.457 (inactive)	-1.33 (inactive)	1.45 (inactive)	-0.602 (inactive)	0.952 (inactive)	-0.871 (inactive)	-0.69 (inactive)	-0.681	-0.227	0.337 (inactive)	0.27	-3.05	-3.04 (inactive)	0.918 (inactive)	0.536 (inactive)
CCOC(=O)C1=CCC(C(C)(C)C)N(S(=O)(=O)c2ccc(C)cc2)C1 (configuration not stated)	-0.462	0.586 (inactive)	-0.0359 (inactive)	0.406 (inactive)	-0.321 (inactive)	1.29 (inactive)	-0.021 (inactive)	-0.52 (inactive)	-0.719	-0.0476	0.548 (inactive)	0.806	-0.797	-4.56 (inactive)	-1.42 (inactive)	-1.98 (inactive)
COC(=O)[C@@]1(Cc2ccccc2)[C@H]2c3cc(C(=O)N(C)C)n(Cc4cc(C)n(C)n4)c3C[C@H]2CN1C(=O)c1ccccc1	-1.03	0.289 (inactive)	-0.99 (inactive)	-0.857 (inactive)	0.687 (inactive)	-0.211 (inactive)	-1.12 (inactive)	-0.944 (inactive)	-0.566	0.0737	-0.0185 (inactive)	0.635	-1.19	-5.13 (inactive)	0.489 (inactive)	0.42 (inactive)
Cc1ccc(S[C@]2(C(=O)NCC(C)C)CC(=O)N(Cc3ccccc3Cl)[C@@H]2c2ccc(CO)cc2)cc1	-0.0675	-0.511 (inactive)	0.196 (inactive)	-0.223 (inactive)	-0.205 (inactive)	0.343 (inactive)	-0.115 (inactive)	-0.219 (inactive)	0.405	0.012	0.0729 (inactive)	-0.313	0.423	-2.53 (inactive)	0.259 (inactive)	0.658 (inactive)
CC(C)NC(=O)[C@@H]1c2ccccc2C(=O)N(Cc2ccccc2Cl)[C@H]1c1ccc(CO)cc1	1.6	-0.197 (inactive)	-0.27 (inactive)	0.233 (inactive)	0.183 (inactive)	0.358 (inactive)	0.696 (inactive)	0.661 (inactive)	0.131	0.103	0.989 (inactive)	0.719	-0.842	-3.24 (inactive)	0.323 (inactive)	0.667 (inactive)
NCCCCCCNC(=O)[C@H]1C[C@H]2C(=O)NCC(=O)N2[C@H]1c1cccc(OCCO)c1	0.583	-1.42 (inactive)	0.724 (inactive)	-0.42 (inactive)	-0.475 (inactive)	-0.689 (inactive)	1.42 (inactive)	1.61 (inactive)	1.08	0.0785	2.26 (inactive)	0.814	0.005	-2.07 (inactive)	0.234 (inactive)	0.495 (inactive)
O=C1C2C=CC(C(O)c3ccc(-c4ccccc4)s3)N(n3cnnc3)C2C(=O)N1Cc1ccccc1 (configuration not stated)	-0.295	1.07 (inactive)	-0.559 (inactive)	0.267 (inactive)	0.092 (inactive)	0.766 (inactive)	-0.27 (inactive)	-0.0301 (inactive)	-0.259	0.296	-0.457 (inactive)	0.951	-0.802	-2.98 (inactive)	-0.295 (inactive)	-0.514 (inactive)
O=C1O[C@H](c2ccccc2)[C@H](c2ccccc2)N2[C@H]1[C@@H](C(=O)O)[C@]1(C(=O)Nc3ccc(C#CC4=CCCCC4)cc31)[C@H]2c1ccc(OCCO)cc1	0.732	0.0899 (inactive)	0.533 (inactive)	-14.1 (active)	3.39 (inactive)	1.26 (inactive)	0.668 (inactive)	-0.175 (inactive)	-0.219	-0.271	0.4 (inactive)	0.813	-0.656	-5.08 (inactive)	0.222 (inactive)	-0.0216 (inactive)
COc1ccccc1CN1C(=O)c2ccccc2[C@@H](C(=O)NCCN2CCOCC2)[C@@H]1c1ccc(CO)cc1	0.505	-0.248 (inactive)	-0.0527 (inactive)	0.249 (inactive)	1.56 (inactive)	-0.0436 (inactive)	0.187 (inactive)	-0.0251 (inactive)	0.154	0.101	-0.0758 (inactive)	0.853	-1.86	-4.64 (inactive)	0.193 (inactive)	0.531 (inactive)
